Structures are written as SMILES. Inconclusive results are not listed. Values without a mark were called inactive. Activity calls are given as the source filed them. Calls come from the whole dose curve; as a rule, active = well fitted activation curve with a large enough effect; inconclusive = small, poorly fitted or top-dose-only effect; inactive = flat fitted curve, though single readings scatter.

This assay can be described thus: Cell viability assay for measurement of the protective activity of small molecules against cell death caused by Zika virus infection in human astrocytoma cells. Particulars: SNB-19 Zika virus cytoprotection, ATP luminescence, 72 h; series mostly up to 46.1 µM; protection from virus-induced cell death: at the top concentration. From the text: National Center for Advancing Translational Sciences [NCATS] Johns Hopkins University School of Medicine Florida State University Assay Overview: Zika virus infection causes cell death in certain cell types including human neural progenitor cells (hNPCs), astrocytes, and astrocytoma cell line (SNB-19). This cell viability assay measures the ATP content (level) in human astrocytoma cells (SNB-19) using a luminescence readout that is proportional to viable cell numbers. Decrease in the luminescence signal after Zika virus infection indicates the cell death caused by Zika virus. Small molecule inhibitors […] the decreased luminescence signal after Zika virus infection, indicating the protective effect of that small molecule on the cell death caused by Zika virus infection. This observed protective effect of small molecules against Zika virus induced cell death may result from inhibition of virus replication or cellular response to the virus infection.
Assay Protocol Summary: The medium for SNB-19 cells is composed of RPMI 1640 (ATCC, Cat.# 30-2001), 10% fetal bovine serum (FBS) (GE healthcare Life Sciences, Cat.# SH30071.03), and 1% Pen/Strep (Gibco, Cat.# 15140-122). The ATP content assay kit (PerkinElmer, Cat.# 6016731) was used to determine cell viability. The reagent was reconstituted and prepared as described by the manufacturer. Cells were seeded in 384- or 1536-well assay plates and cultured at 37 C with 5% CO2 for 16 to 20 hours. The typical cell seeding density in the 1536-well plate assay is 250 cells/well in 3ul medium for SNB-19 cells in tissue culture treated plates. Compounds were added to cells and incubated for one hour before addition of ZIKV solution to cells (2 FFU/cell). After incubation at 37 C with 5% CO2 for 72 hours, the reagent mixture of the ATP content assay kit was added to each well, followed by incubation at room temperature for 10 minutes. The luminescence intensity of the assay plates was measured using a ViewLux plate reader (PerkinElmer). […] The percentage inhibitions of the decreased cell viability by small molecule inhibitors were then calculated.
For the compound `S=C(SSC(=S)N1CCCCC1)N1CCCCC1`, the Potency is 17300 nM (active).

`O=S(=O)(CC1CS1)c1ccc(Oc2ccccc2)cc1` (stereo not drawn): the “protection from virus-induced cell death” value is 11.2%.

Regarding `CN1CC(=O)N2C(Cc3c([nH]c4ccccc34)[C@H]2c2ccc3c(c2)OCO3)C1=O` (stereo partly drawn), the “protection from virus-induced cell death” value was 2.24%.

As for `COP(=S)(OC)SCN1C(=O)c2ccccc2C1=O`, the “protection from virus-induced cell death” value was -5.99%.

In the case of `CC(C)N[C@@H]1CCn2c(=O)[nH]c3cccc(c32)[C@@H]1O`, the “protection from virus-induced cell death” value is -8.11%.

Take `O=C1CCC[C@@H]2[C@H]3CCCN4CCC[C@@H](CN12)[C@@H]34`: the “protection from virus-induced cell death” value is 3.58%.

Take `CC(C)[C@H]1C(=O)N[C@H](CO)Cc2c[nH]c3cccc(c23)N1C`: the Potency was 2450 nM (active).

As to `COc1cccc2c1C(=O)c1c(O)c3c(c(O)c1C2=O)C[C@@](O)(C(=O)CO)CC3OC1CC(N2CCOC(OC)C2)C(O)C(C)O1` (stereo partly drawn), the Potency was 388 nM (active).

As to `Cc1ccc([N+](=O)[O-])[c]2c1[O][Hg]2`, the “protection from virus-induced cell death” value was -16.5%.

For the compound `O=C(Nc1ccc(Br)cc1)c1cc(Br)cc(Br)c1O`, the “protection from virus-induced cell death” value was -11.1%.

Regarding `CC(=C(CCOC(=O)C(C)C)SSC(CCOC(=O)C(C)C)=C(C)N(C=O)Cc1cnc(C)nc1N)N(C=O)Cc1cnc(C)nc1N`, the “protection from virus-induced cell death” value was 3.38%.

For `O=c1c2ccccc2[se]n1-c1ccccc1`, the “protection from virus-induced cell death” value is -0.214%.

Turning to `CN1CC[C@@]2(C)c3cc(OC(=O)Nc4ccccc4)ccc3N(C)[C@@H]12`, the “protection from virus-induced cell death” value is 14.1%.

The record behind these values is PubChem BioAssay AID1224854 (National Center for Advancing Translational Sciences (NCATS), 2016).
